Results taken from PubChem BioAssay (NCATS).
Results filed as inconclusive are left out. Entries that show only a call come without a potency. Active and inactive are the calls of the source. Unless noted, calls follow the shape of the dose curve; as a rule, active = well fitted curve in the direction sought with a large enough effect; inconclusive = small, poorly fitted or top-dose-only effect, or another doubt; inactive = no such curve, though single readings can be large; an effect the other way counts as inactive or inconclusive.

Assays:
[1] = target: Aldehyde dehydrogenase, mitochondrial (Homo sapiens) (UniProt P05091); assay: qHTS for Inhibitors of the Aldehyde Dehydrogenase Family (ALDH2) Confirmatory screens (AID 2061303; active = well fitted inhibition curve with a large enough effect; title and protocol of this record describe different tests; also: nearly all actives have a fitted effect of over 45% in size; also: potency is read from the fitted curve at half-maximal effect)
[2] = qHTS for Inhibitors of the Aldehyde Dehydrogenase Family (ALDH1A2, ALDH1A3, ALDH2, ALDH3A1) (AID 2061307); also: nearly all actives have a fitted effect of over 50% in size; as to potency: test system not described further here; potency is read from the fitted curve at half-maximal effect
[3] = target: Aldehyde dehydrogenase, mitochondrial (Homo sapiens) (UniProt P05091); assay: qHTS for Inhibitors of the Aldehyde Dehydrogenase Family (ALDH2) Primary screen (AID 2061308); also: nearly all actives have a fitted effect of over 55% in size; also: potency is read from the fitted curve at half-maximal effect
[4] = target: Retinaldehyde dehydrogenase 3 (Homo sapiens) (UniProt P47895); assay: qHTS for Inhibitors of the Aldehyde Dehydrogenase Family (ALDH1A3) Confirmatory screens (AID 2061311); also: nearly all actives have a fitted effect of over 60% in size; also: potency is read from the fitted curve at half-maximal effect
[5] = target: Retinal dehydrogenase 2 (Homo sapiens) (UniProt O94788); assay: qHTS for Inhibitors of the Aldehyde Dehydrogenase Family (ALDH1A2) Confirmation screens (AID 2061314); also: nearly all actives have a fitted effect of over 65% in size
[6] = target: Retinaldehyde dehydrogenase 3 (Homo sapiens) (UniProt P47895); assay: qHTS for Inhibitors of the Aldehyde Dehydrogenase Family (ALDH1A3) Primary screen (AID 2061315)
[7] = target: Aldehyde dehydrogenase 1A1 (Homo sapiens) (UniProt P00352); assay: qHTS for Inhibitors of the Aldehyde Dehydrogenase Family (ALDH1A1) Confirmatory screens (AID 2061316); also: nearly all actives have a fitted effect of over 65% in size; also: potency is read from the fitted curve at half-maximal effect

Compound | Potency [1] | Potency [2] | Potency [3] | Potency [4] | Potency [5] | Potency [6] | Potency [7]
CC(C)(C)OC(=O)N1CCN(c2ccc(NCc3cnc(-c4ccc(C#N)cc4)o3)cc2)CC1 | 0.4 µM (active) | 0.252 µM (active) | 0.316 µM (active) | inactive | inactive | inactive | inactive
N#Cc1ccccc1OC1=NS(=O)(=O)c2ccccc21 | inactive | inactive | inactive | inactive | inactive | inactive | inactive
CNc1oc(-c2cccc(-c3ccccc3)c2)nc1C#N | 15.8 µM (active) | 17.8 µM (active) | inactive | 25.1 µM (active) |  | inactive | inactive
FC(F)(F)c1ccccc1-c1nc(NCc2ccc(Cl)cc2)c2ccccc2n1 | inactive | inactive | inactive | inactive |  | inactive | inactive
COc1ccc(C2Nc3ccccc3C(=O)N2Cc2ccc(C(F)(F)F)cc2)cc1COc1ccc(NC(C)=O)cc1 (stereo not drawn) | 0.447 µM (active) | 3.57 µM (active) | inactive | 2.51 µM (active) |  | inactive | 22.5 µM (active)
O=C(NC1CCCc2c1cnn2-c1ccc(F)cc1F)c1ccc(C(=O)c2ccccc2)cc1 (stereo not drawn) | inactive | inactive | inactive | inactive |  | inactive | 
COc1ccc(C2Nc3ccccc3C(=O)N2Cc2cccc(C(F)(F)F)c2)cc1COc1ccc(NC(C)=O)cc1 (stereo not drawn) | 11.2 µM (active) | 4 µM (active) | inactive | 10 µM (active) |  | inactive | 
COc1cccc(CNc2ccc([S+](=O)([O-])Nc3cc4ccccc4s3)cc2)c1O | inactive | inactive | inactive | 11.3 µM (active) |  | inactive | inactive
